The other results are listed elsewhere or left out. Inconclusive results are not listed. Calls of active or inactive are those of the source. Calls follow the shape of the dose curve; as a rule, active = well fitted inhibition curve with a large enough effect; inconclusive = small, poorly fitted or top-dose-only effect; inactive = flat fitted curve, though single readings scatter.
The compounds below were run against Regulator of G-protein signaling 4 (Homo sapiens) (UniProt P49798) (assay: qHTS for Inhibitors of Regulator of G Protein Signaling(RGS) 4: Hit Validation). Conditions: RGS4 GAP activity, Transcreener GDP fluorescence polarization.
Regulator of G-protein signaling 4 (Homo sapiens), sequence (P49798 whole entry, looked up, the tested form may be a part): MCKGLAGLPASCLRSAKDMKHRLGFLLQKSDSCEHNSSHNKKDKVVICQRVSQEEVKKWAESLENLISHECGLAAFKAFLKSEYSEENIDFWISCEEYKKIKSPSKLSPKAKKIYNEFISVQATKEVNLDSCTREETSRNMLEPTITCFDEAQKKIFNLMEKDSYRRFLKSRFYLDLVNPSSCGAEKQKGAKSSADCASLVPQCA
Source text: G-protein-coupled receptors (GPCRs) are well-established targets for drug discovery and development. Members of the "regulator of G-protein signaling" (RGS)-protein superfamily have recently emerged as critical modulators of specific GPCR signaling pathways. […] Combining specific RGS domain inhibitors with existing GPCR agonists should potentiate cellular responses and could also increase the specificity of action of existing therapeutics. Small molecule modulators of RGS domain activity should also have clinical utility in inhibiting or potentiating the actions of endogenous GPCR agonists. In particular, the diversity of RGS proteins with highly localized and dynamically regulated distributions in the human brain makes this family of proteins attractive targets for pharmacotherapy of central nervous system (CNS) disorders such as Parkinson's disease, schizophrenia, and anxiety. […] This assay was used to screen the NIH Molecular Libraries Small Molecule Repository (MLSMR) in order to identify a small molecule that inhibits RGS4. NIH Chemical Genomics Center [NCGC] NIH Molecular Libraries Probe Centers Network [MLPCN] MLPCN Grant: DA030555 Assay Submitter (PI): David Siderovski, University of North Carolina Chapel Hill (School of Medicine)
Two microliters of 500nM (2x working concentration) is dispensed into black medium-binding solid-bottom Kalypsys plates. Then with the Kalypsys pintool 23nl of control and compounds are transferred; the control compound is […] CCG-4986 (working concentration). […] An initial fluorescent polarization read (620 nm/688 nm) is performed on the Envision before the plate is incubated for 90 minutes at 30 deg C at a relative humidity of 80%. The plate is once more centrifuged at 1000 RPM for 15 seconds and another Envision fluorescent polarization (620 nm/688 nm) read is carried out.

Potency, active:
O=C(Nc1nc(-c2ccncc2)cs1)C1COc2ccccc2O1 (stereo not drawn) 5.32 µM, Cc1ccc(-c2nc3ccccn3c2Nc2c(C)cccc2C)o1 10.6 µM, Cc1ccc(-n2nc(-c3ccco3)cc2C(=O)NCc2cccnc2)cc1 6.7 µM
